# Article PMC5540273 (PLoS ONE, 2017)
# Legend:
# Conditions in all cases: concentration: 1 μM, replicates: in singlicate; n = 1
# CAMK2D = test system: CAMK2D
# CAMK2G = test system: CAMK2G
# CAMK4 = test system: CAMK4
# CAMKK1 = test system: CAMKK1
# CAMKK2 = test system: CAMKK2
# CASK = test system: CASK
# CDC2L1 = test system: T1, CDC2L1
# T1 construct: gene CDK11B
# CDC2L2 = test system: CDC2L2
# CDC2L5 = test system: T2, CDC2L5
# T2 construct: gene CDK13
# CDK11 = test system: T3, CDK11
# T3 construct: gene CDK19
# CDK2 = test system: CDK2
# CDK3 = test system: CDK3
# CDK4-cyclinD1 = test system: CDK4-cyclinD1
# CDK4-cyclinD3 = test system: CDK4-cyclinD3
# CDK4 = test system: CDK4
# CDK5 = test system: CDK5
# CDK7 = test system: CDK7
# CDK8 = test system: CDK8
# CDK9 = test system: CDK9
# CDKL1 = test system: CDKL1
# 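Note: KINOMEscan kinase panel screen.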
SMILES,%Inh (CAMK2D) [%],%Inh (CAMK2G) [%],%Inh (CAMK4) [%],%Inh (CAMKK1) [%],%Inh (CAMKK2) [%],%Inh (CASK) [%],%Inh (CDC2L1) [%],%Inh (CDC2L2) [%],%Inh (CDC2L5) [%],%Inh (CDK11) [%],%Inh (CDK2) [%],%Inh (CDK3) [%],%Inh (CDK4-cyclinD1) [%],%Inh (CDK4-cyclinD3) [%],%Inh (CDK4) [%],%Inh (CDK5) [%],%Inh (CDK7) [%],%Inh (CDK8) [%],%Inh (CDK9) [%],%Inh (CDKL1) [%]
COc1cc2c(Nc3cccc(NC(=O)c4ccccc4)c3)ncnc2cc1OCCCN1CCOCC1 [GSK223810],0,15,0,1,0,6,0,11,0,3,0,5,0,0,0,0,0,14,0,0
Cn1cc(-c2ccc3c(c2)CCN3C(=O)Cc2cccc(C(F)(F)F)c2)c2c(N)ncnc21 [GSK2606414],0,5,0,7,0,75,0,0,0,37,0,0,0,0,6,0,0,34,0,0
Cc1cc(N2CCC(NS(=O)(=O)c3ccc(F)cc3)CC2)nc(Nc2cccc(C#N)c2)n1.O=C(O)C(F)(F)F [GSK1653537],3,1,0,5,0,0,0,0,0,0,4,0,0,0,5,0,0,10,0,0
COc1ccc(-c2oc3ncnc(N)c3c2-c2ccc(OC)cc2)cc1 [SB-589132],3,2,13,0,0,0,0,0,0,11,0,6,27,12,59,0,0,62,0,5
CCc1nc(-c2cccc(C)c2)c(-c2ccnc(NC(=O)c3ccccc3)c2)s1,0,10,0,4,7,0,11,2,12,5,0,0,15,6,13,21,24,1,0,0
Oc1ccc2ncnc(Nc3ccc(OCc4ccccc4)cc3)c2c1 [GI262866],1,2,0,0,0,8,0,0,0,36,0,22,0,0,16,0,0,21,0,0
CN1CCC(n2cnc(-c3ccc(F)cc3)c2-c2ccnc(NC3CCNCC3)n2)CC1 [SB-229482],7,0,7,14,26,20,0,8,31,0,0,0,33,11,44,4,30,11,0,0
CS(=O)(=O)CCNCc1ccc(-c2ccc3ncnc(Nc4ccc(OCc5ccccc5)c(Cl)c4)c3c2)o1.Cl [GW574783],4,11,0,0,0,3,0,0,0,15,5,10,21,0,0,0,0,43,0,0
CSc1nn2c(=O)cc(N3CCOCC3)nc2n1Cc1cccc(Cl)c1Cl [GSK2347225],21,25,0,13,23,2,0,9,0,8,0,6,0,0,16,9,0,0,4,0
CN1c2ccc(-c3ccc(C(=O)NCCO)cc3)cc2-c2[nH]ncc2S1(=O)=O,24,21,0,22,37,48,0,0,2,11,2,0,20,12,0,0,32,0,0,22
Fc1cccc(COc2ccc(Nc3ncnc4nn5ccccc5c34)cc2Cl)c1 [GW689066],0,10,0,5,0,0,0,0,0,2,0,0,13,0,33,0,0,37,0,0
Cl.O=S(=O)(c1cccc(F)c1)c1ccc(Nc2ncnc3cc(Br)sc23)cc1Cl [GSK306886],9,0,0,0,20,47,3,20,0,0,6,44,0,7,17,0,0,0,6,19
Fc1cccc(COc2ccc(Nc3ncnc4cc[nH]c34)cc2Cl)c1,9,11,0,11,0,0,17,11,0,26,11,6,6,10,0,21,17,8,11,2
Nc1nccc2scc(-c3ccc4c(c3)CCN4C(=O)Cc3cc(F)ccc3F)c12 [GSK2587663],9,23,0,5,9,22,0,6,0,61,0,18,0,0,0,0,0,61,0,23
Cl.Cn1ccc(-c2cccc(Nc3ccnc4cc(-c5nccs5)ccc34)c2)n1 [GW525701],26,21,0,25,20,2,0,0,0,3,0,6,47,0,36,0,0,7,0,0
N#Cc1ccc(Oc2ccc(Nc3ncnc4cc[nH]c34)cc2Cl)cc1,13,10,3,6,11,0,14,10,0,3,6,2,11,6,0,0,27,13,17,27
Cc1cccc(-c2nc(Nc3ccc4[nH]nnc4c3)c3ccccc3n2)n1 [GW867587],0,0,0,0,0,4,0,0,0,0,0,15,0,0,0,0,0,30,0,0
Nc1nc(-c2cccnc2)c(-c2ccnc3ccccc23)s1 [GW684083],2,27,0,0,19,14,0,12,0,8,0,11,16,0,41,0,0,46,0,13
Cn1ccc2ncnc(Nc3ccc(Oc4cccc(Cl)c4)c(Cl)c3)c21,5,8,0,11,9,9,22,5,13,5,0,0,0,0,0,21,14,22,15,10
O=C(Nc1ccccc1)Nc1ccc(Oc2ccc3nccn3n2)cc1,0,14,29,0,14,7,0,8,0,0,0,1,0,0,0,0,0,23,0,36
Nc1nc(-c2ccc3c(N)n[nH]c3c2)cc(N2CCC[C@@H](C(=O)Nc3ccccc3)C2)n1.O=C(O)C(F)(F)F.O=C(O)C(F)(F)F [GSK2288359],0,22,0,11,16,5,0,19,0,0,0,0,0,0,0,0,0,23,0,15

SMILES,%Inh (CAMK2D) [%],%Inh (CAMK2G) [%],%Inh (CAMK4) [%],%Inh (CAMKK1) [%],%Inh (CAMKK2) [%],%Inh (CASK) [%],%Inh (CDC2L1) [%],%Inh (CDC2L2) [%],%Inh (CDC2L5) [%],%Inh (CDK11) [%],%Inh (CDK2) [%],%Inh (CDK3) [%],%Inh (CDK4-cyclinD1) [%],%Inh (CDK4-cyclinD3) [%],%Inh (CDK4) [%],%Inh (CDK5) [%],%Inh (CDK7) [%],%Inh (CDK8) [%],%Inh (CDK9) [%],%Inh (CDKL1) [%]
CNc1nccc(-c2c(-c3ccc(F)cc3)ncn2CCCN2CCOCC2)n1 [SB-222516],11,16,27,8,14,1,0,0,22,13,0,0,17,16,0,0,7,38,0,24
Cc1ccc(O)cc1Nc1cc(C(F)(F)F)nc2ccc(-c3ccncc3)cc12 [GW630823],2,16,0,11,16,1,17,0,0,0,5,0,0,0,0,0,0,0,5,20
O=C(c1ccc(-c2cc(-c3c[nH]nc3-c3ccccn3)ccn2)cc1)N1CCCC1 [GW792479],3,56,0,23,46,21,0,7,15,5,19,72,22,0,0,38,0,63,2,57
O=C(Nc1n[nH]c2nc(-c3ccco3)c(Br)cc12)c1ccc(CN2CCCC2)cc1.O=C(O)[C@H](O)[C@@H](O)C(=O)O [SB-742352],0,0,0,0,0,0,0,0,0,0,0,0,0,0,0,0,0,0,0,24
Cc1ccc(C)c(NC(=O)NCCNc2ccnc(Nc3ccc(F)cc3)n2)c1 [GSK1379878],18,21,0,0,2,0,0,17,0,6,0,0,0,0,43,0,0,29,0,0
O=C(NCCCN1CCCC1=O)c1cnc(NCc2cc(Cl)ccc2Cl)nc1NC1CCNCC1,0,0,0,4,1,78,0,0,0,4,0,2,0,0,0,11,33,0,0,3
CSc1ccc(NC2=C(c3ccccc3Cl)C(=O)NC2=O)cc1 [SB-342411],28,36,0,5,25,26,0,0,0,0,10,26,61,30,0,0,43,7,0,13
O=C(CCO)NCCn1ccc2ncnc(Nc3ccc(Oc4cccc(C(F)(F)F)c4)c(Cl)c3)c21,0,0,0,0,7,0,0,0,0,0,0,0,0,0,0,0,0,6,0,15
OCCOCCn1ccc2ncnc(Nc3ccc(Oc4cccc(Cl)c4)c(Cl)c3)c21,0,0,0,0,0,0,0,0,0,0,0,0,0,0,0,0,0,0,0,0
Cl.Fc1ccccc1COc1ccc(Nc2ncnc3ccc(-c4nnc(C(F)(F)F)o4)cc23)cc1Cl [GW424170],0,14,0,1,10,0,0,15,0,2,0,0,0,0,26,0,0,29,0,3
Clc1ccc(-c2cc(-c3c[nH]nc3-c3ccccn3)ccn2)cc1 [GW681251],0,8,0,0,0,44,0,0,0,0,22,42,7,0,0,0,0,11,0,15
CCc1nc(-c2cccc(N(C)S(=O)(=O)c3ccccc3)c2)c(-c2ccnc(Nc3ccc(N4CCN(C(C)=O)CC4)nc3)n2)s1 [GSK1645895],24,37,0,30,32,5,11,16,0,6,0,0,0,3,0,0,0,0,15,1
CCC(CC)(CC)n1cnc2c(N)ncnc21 [SKF-97620],0,0,8,0,0,42,0,0,20,0,0,3,0,0,28,5,22,30,0,13
COc1ccc(Nc2nccc(N3CCC(NC(=O)c4cccc(NC(C)=O)c4)C3)n2)cc1 (stereo not drawn) [GSK1379732],8,26,3,0,26,13,0,11,0,15,0,0,20,0,0,0,3,56,0,9
Nc1n[nH]c2nnc(-c3ccccc3)cc12 [SB-517389],2,0,0,0,0,18,0,0,0,0,0,20,0,22,0,0,0,0,21,0
Fc1cccc(COc2ccc(Nc3ncnc4sc(-c5ccc[nH]5)cc34)cc2Cl)c1 [GW707818],7,0,5,0,16,15,20,15,0,5,0,10,0,11,17,0,0,31,14,6
C[C@@H]1CCN(C(=O)CO)C[C@@H]1N(C)c1ncnc2[nH]ccc12,0,13,20,4,11,0,0,0,0,6,0,0,0,0,0,4,20,0,9,12
O=c1cc(N2CCOCC2)nc2n(Cc3cccc(Cl)c3)ccn12 [GSK2296823],0,3,0,17,0,3,0,6,0,0,0,3,0,13,0,0,0,0,0,9
CC(C)N1CCC(n2cnc(-c3ccc(F)cc3)c2-c2ccnc(N)n2)CC1 [SB-223132],1,4,0,21,6,0,5,19,0,10,0,28,0,0,10,0,0,54,0,57
COc1ccc(NC(=O)c2ccc(-c3cc(-c4nnc(C)o4)ccc3C)cc2)cc1 [GW595885],0,8,0,0,0,21,0,0,0,0,0,22,14,0,0,0,0,9,0,0
Cl.Cl.c1ccc(-c2cc3ccncc3cc2OC2CCNCC2)cc1 [GSK1122999],26,20,43,0,30,16,15,5,0,12,0,10,0,0,11,0,0,15,2,10
